Source: PubChem (National Center for Advancing Translational Sciences (NCATS))
In the library only some 7.8% were active in any assay of this set; here they are far more common.
Marburg entry inh = qHTS for inhibitors of binding or entry into cells for Marburg Virus; hit rate 1.8% among 300,000; Potency, µM (top dose mostly 37.8 µM), for inactives: at the highest dose activity change, negative = inhibition, usual class: inhibitors; Marburg virus pseudotyped entry inhibition, cell reporter; AID 540276, 2011; calls by dose curve; tested in HEK293 cells; further: potency means the concentration at half of the fitted maximal effect
HCV inhibitor = qHTS Assay for Inhibitors of Hepatitis C Virus (HCV); Huh7.5.1 HCVcc-Cre infection, luciferase reporter, 44 h; Potency, µM (doses to about 41.8 µM), inactives show at the highest dose activity change, negative = inhibition, actives largely listed as inhibitors; hit rate 3.4% among 340,000; AID 651820, 2012; active means well fitted inhibition curve with a large enough effect; inconclusive means small, poorly fitted or top-dose-only effect, or another doubt; inactive means no such curve, though single readings can be large or run the other way; further: potency means the concentration at half of the fitted maximal effect
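Seed cells (1,000/well) for 4 h; treat with compound and infect with HCVcc-Cre, moi about 0.5. Incubate 44 h, then detect luciferase activity.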
VACV Venus inh = qHTS for Stage-Specific Inhibitors of Vaccinia Orthopoxvirus: Venus Reporter Primary qHTS. AID 720580, 2013. Potency, µM (series often up to 36.5 µM), for the others: top-dose activity change, negative = inhibition, actives largely listed as inhibitors. Vaccinia virus Venus reporter expression, fluorescence. hit rate 0.46% among 330,000; calls by dose curve; tested in A549 cells; further: potency means the concentration at half of the fitted maximal effect; nearly all actives have a fitted effect of over 30% in size
HCMV antiviral = qHTS Assay for inhibitors of the human cytomegalovirus (HCMV). hit rate 4.5% among 410,000. activity change, negative = inhibition, % at 57.5 µM. HFF cells, HCMV-luciferase reporter, 72 h; hits give low values; in the data active means activity change below about -60%; inconclusive means no clear call, values can overlap the other calls; inactive means above about -39%
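HFF cells seeded 16 h at 37C, treated with compounds, infected with luciferase-reporter HCMV at MOI 1 PFU/cell; luciferase read at 72 h post infection, normalized to buffer-only and Salinomycin controls.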
VACV mCherry inh = qHTS for Stage-Specific Inhibitors of Vaccinia Orthopoxvirus: mCherry Reporter Primary qHTS; AID 720579, 2013; Vaccinia virus mCherry reporter infection, fluorescence; Potency, µM (series often up to 36.5 µM), inactives show at the highest dose activity change, negative = inhibition, hits mostly inhibitors; hit rate 0.63% among 310,000; calls by dose curve; tested in A549 cells; further: potency means the concentration at half of the fitted maximal effect; nearly all actives have a fitted effect of over 35% in size
Lassa entry inh = qHTS for Inhibitors of binding or entry into cells for Lassa Virus; Lassa virus pseudotype entry inhibition, cell reporter; Potency, µM (doses to about 37.9 µM), inactives show at the highest dose activity change, negative = inhibition, actives largely listed as inhibitors; hit rate 1.2% among 300,000; AID 540256, 2011; calls by dose curve; tested in HEK293 cells; further: potency means the concentration at half of the fitted maximal effect; nearly all actives have a fitted effect of over 50% in size
* = called active by the depositor; [ ] = another dose, or the depositor's remark. On the % scale 0 is the no-effect control and ±100 the full control effect.

Cc1ccc2[nH]c(=O)c(CN(CC3CCCO3)C(=S)Nc3ccccc3)cc2c1 (centres undefined) was read as Marburg entry inh inconclusive, HCV inhibitor inconclusive, VACV Venus inh inconclusive, HCMV antiviral -78*, VACV mCherry inh -30% and Lassa entry inh inconclusive.
Screening CCOC(=O)C1=C(C)N=C2S[C@H](C)C(=O)N2[C@@H]1c1ccc(OC(C)=O)c(OC)c1 returned Marburg entry inh -13%.
Screening COCc1c(C(=O)OCC(=O)c2c(N)n(CC(C)C)c(=O)n(C)c2=O)oc2ccccc12 returned Marburg entry inh -28%, HCV inhibitor inconclusive, HCMV antiviral -8 and Lassa entry inh -27%.
Screening O=C(COCc1cc(-c2cccs2)on1)Nc1ccc(OC(F)(F)F)cc1 returned VACV Venus inh -5%[7.34 µM], HCMV antiviral -25, VACV mCherry inh inactive[7.34 µM] and Lassa entry inh 1%[46.1 µM].
CCNC(=S)N1CCN(c2ccccn2)CC1 was read as Marburg entry inh -5%[46.1 µM], HCV inhibitor 3%, VACV Venus inh -14%, HCMV antiviral 2, VACV mCherry inh -6% and Lassa entry inh 4%[46.1 µM].
COC(=O)N[C@@H](c1ccco1)C(C(C)=O)C(=O)OC (some centres undefined) was read as Marburg entry inh -27%[14.2 µM] and Lassa entry inh inconclusive.
COc1ccc(-c2cc(C(=O)OC(C)C(=O)c3ccccc3)c3cccc(Cl)c3n2)cc1 (centres undefined) was read as Marburg entry inh 4%[46.1 µM], VACV Venus inh 0%, HCMV antiviral 6, VACV mCherry inh -16% and Lassa entry inh 21%[46.1 µM].
`CCCc1cc(=O)oc2cc(C)cc(OCC(=O)NC3CCN(Cc4ccccc4)CC3)c12` gave HCV inhibitor inconclusive and HCMV antiviral 26.
For NC(=O)C1CCN(c2ccc(S(=O)(=O)N3CCC(Cc4ccccc4)CC3)cn2)CC1 the results were Marburg entry inh inconclusive, HCV inhibitor inconclusive, VACV Venus inh -6%, HCMV antiviral -67*, VACV mCherry inh -6% and Lassa entry inh inconclusive.
Screening CCN1CCN(CCNC(=O)c2ccc(/C=C3\Sc4ccccc4N(Cc4ccccc4F)C3=O)cc2)CC1 returned HCV inhibitor 11µM* and HCMV antiviral inconclusive.
`O=C1C=CC2(O[C@H](c3ccccc3)[C@@H](c3ccccc3)O2)[C@H](Sc2ccccc2O)C1` gave Marburg entry inh inconclusive, HCV inhibitor inconclusive, VACV Venus inh inconclusive, HCMV antiviral -100*, VACV mCherry inh 10µM* and Lassa entry inh 6.3µM*.
CCOC(=O)c1cc(-c2ccc(F)cc2)n(CCC(=O)NC2CCN(Cc3ccccc3)CC2)c1C was read as Marburg entry inh inconclusive, HCV inhibitor 4µM*, HCMV antiviral -20 and Lassa entry inh inconclusive.
For Cc1cc2c(C)cc(=O)[nH]c2cc1NC(=O)CCl the results were Marburg entry inh -1%, HCV inhibitor 11µM* and HCMV antiviral -25.
For Cc1ccc(Cl)cc1NC(=O)CC(O)(C(F)(F)F)C(F)(F)F the results were Marburg entry inh inconclusive, HCV inhibitor 22µM*, VACV Venus inh 28µM*, HCMV antiviral -102*, VACV mCherry inh inconclusive and Lassa entry inh inconclusive.
For COc1cc(NC(=O)Cn2ncc(Cl)c(Cl)c2=O)c(C)cc1[N+](=O)[O-] the results were Marburg entry inh 7.1µM*, HCV inhibitor inconclusive, VACV Venus inh inconclusive, HCMV antiviral -96*, VACV mCherry inh inconclusive and Lassa entry inh inconclusive.
For Cc1ccc(-c2ccnc(-n3ncc(C(=O)N(C)CC4CCCN(C)C4)c3C)n2)o1 (centres undefined) the results were VACV Venus inh -9% and VACV mCherry inh -6%.
